Laboratory results as given in PubChem BioAssay.
The source made the active and inactive calls.

Columns and labels:
[1] = anti-His antibody binders, primary screen, artefact control for SMM control protein annotation, biochemical, small-molecule microarray, 635 nm fluorescence (AID 1128); conditions: anti-His Alexa647 antibody binding, higher = more signal;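 also: score merges feature fluorescence with signal-to-noise for each printed compound spot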
[2] = system: Human papillomavirus type 1a E7 protein (residues 1-88); assay: HPV1a E7 small-molecule binders, primary screen, biochemical, small-molecule microarray, residues 1-88, 635 nm (AID 1129); conditions: small-molecule microarray binding, fluorescence 635 nm; higher = more signal
[3] = biological target: Focal adhesion kinase 1 (Homo sapiens) (UniProt Q05397); assay: small-molecule microarray binders of FAK, primary screen, biochemical, 635/667 nm fluorescence, BSA, DTT (AID 1130); conditions: PTK2 binding, 635 nm fluorescence, higher = more signal;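 also: composite of spot emission at 667 nm and signal to noise over triplicate slides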
Sequence of Focal adhesion kinase 1 (Homo sapiens) (Q05397 whole entry, looked up): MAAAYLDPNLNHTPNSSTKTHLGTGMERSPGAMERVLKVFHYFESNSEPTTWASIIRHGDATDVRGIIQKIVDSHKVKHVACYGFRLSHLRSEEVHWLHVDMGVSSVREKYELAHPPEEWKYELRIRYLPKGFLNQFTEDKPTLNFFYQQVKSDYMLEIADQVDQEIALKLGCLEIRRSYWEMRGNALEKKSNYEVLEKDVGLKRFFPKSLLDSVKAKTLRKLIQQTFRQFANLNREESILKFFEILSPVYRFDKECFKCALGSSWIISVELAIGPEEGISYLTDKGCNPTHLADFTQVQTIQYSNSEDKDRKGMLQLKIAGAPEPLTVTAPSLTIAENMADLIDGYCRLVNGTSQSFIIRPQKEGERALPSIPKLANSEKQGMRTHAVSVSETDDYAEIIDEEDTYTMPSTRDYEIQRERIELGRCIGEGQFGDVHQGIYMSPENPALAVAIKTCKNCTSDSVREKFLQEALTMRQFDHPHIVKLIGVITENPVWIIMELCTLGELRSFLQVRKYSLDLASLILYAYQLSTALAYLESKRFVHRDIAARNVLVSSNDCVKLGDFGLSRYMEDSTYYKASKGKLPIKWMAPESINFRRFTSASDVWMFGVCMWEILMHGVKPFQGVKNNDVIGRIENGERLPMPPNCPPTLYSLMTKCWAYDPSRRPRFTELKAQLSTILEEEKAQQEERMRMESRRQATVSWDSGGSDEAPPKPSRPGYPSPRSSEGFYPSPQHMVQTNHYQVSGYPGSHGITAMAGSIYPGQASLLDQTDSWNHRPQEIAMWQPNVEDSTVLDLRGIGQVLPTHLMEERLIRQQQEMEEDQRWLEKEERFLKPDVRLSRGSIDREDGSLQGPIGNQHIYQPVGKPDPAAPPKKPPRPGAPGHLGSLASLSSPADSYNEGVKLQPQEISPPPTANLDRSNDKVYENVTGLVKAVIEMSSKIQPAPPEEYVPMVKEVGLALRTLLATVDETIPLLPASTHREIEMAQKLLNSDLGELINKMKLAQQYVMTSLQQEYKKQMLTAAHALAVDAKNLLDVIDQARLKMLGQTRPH

[4] = system: Fibrinogen (Alexa647-labelled); assay: fibrinogen binders on compound microarrays, profiling panel, artefact control for SMM control-protein annotation, biochemical, small-molecule microarray, 635/667 nm fluorescence (AID 1131); conditions: fibrinogen-A647 binding fluorescence, higher = more signal;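 also: z-score merges 667 nm fluorescence with per-spot signal-to-noise over triplicate slides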
[5] = biological target: Follistatin (Homo sapiens) (UniProt P19883); assay: follistatin binders on small-molecule microarrays, primary screen, biochemical, small-molecule microarray, 635/667 nm fluorescence (AID 1132); conditions: FST binding, 635 nm fluorescence, higher = more signal
Sequence of Follistatin (Homo sapiens) (P19883 whole entry, looked up): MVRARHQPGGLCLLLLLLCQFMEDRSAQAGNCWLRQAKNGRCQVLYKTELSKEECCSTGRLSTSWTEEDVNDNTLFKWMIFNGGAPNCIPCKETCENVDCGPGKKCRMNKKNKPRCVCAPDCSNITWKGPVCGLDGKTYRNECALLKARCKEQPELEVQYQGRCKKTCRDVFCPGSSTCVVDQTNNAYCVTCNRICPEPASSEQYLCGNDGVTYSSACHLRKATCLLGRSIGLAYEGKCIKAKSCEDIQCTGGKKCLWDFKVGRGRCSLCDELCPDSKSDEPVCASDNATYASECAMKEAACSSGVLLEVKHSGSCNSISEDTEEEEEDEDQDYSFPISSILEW

[6] = biological target: Fibroblast growth factor 2 (Homo sapiens) (UniProt P09038); assay: FGF2 binders on small-molecule microarrays, primary screen, biochemical, small-molecule microarray, 635/667 nm fluorescence (AID 1133); conditions: small-molecule microarray binding, FGF2, fluorescence 635/667; higher = more signal
Sequence of Fibroblast growth factor 2 (Homo sapiens) (P09038 whole entry, looked up): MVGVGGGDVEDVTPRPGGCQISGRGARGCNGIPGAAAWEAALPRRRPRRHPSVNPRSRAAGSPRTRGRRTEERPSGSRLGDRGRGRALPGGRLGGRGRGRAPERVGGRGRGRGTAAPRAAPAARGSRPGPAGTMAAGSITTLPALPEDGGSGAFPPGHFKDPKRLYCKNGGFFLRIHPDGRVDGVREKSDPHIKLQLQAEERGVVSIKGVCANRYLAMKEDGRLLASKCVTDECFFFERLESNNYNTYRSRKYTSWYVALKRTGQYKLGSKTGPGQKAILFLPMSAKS

[7] = mitochondrial membrane potential change in A549 cells, profiling panel, cell-based, JC-1 fluorescence, basal, 24 h, 100 nL (AID 1138); conditions: higher = more signal;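 also: A549 lung adenocarcinoma cells under basal conditions with no added stimulus; test concentration not given here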
Lefty1 = Lefty1 binders on small-molecule microarrays, primary screen, biochemical, small-molecule microarray, 635/667 nm fluorescence (AID 1139); conditions: small-molecule microarray binding, fluorescence 635/667; higher = more signal
[8] = system: wheat germ agglutinin (Triticum aestivum), Alexa647-labelled; assay: wheat germ agglutinin binders on compound microarrays, profiling panel, artefact control for SMM control-protein annotation, biochemical, small-molecule microarray, 635/667 nm fluorescence (AID 1140); conditions: WGA-A647 binding, 635 nm fluorescence, higher = more signal;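 also: score merges 667 nm feature emission with signal to noise over triplicate slides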
[9] = biological target: Luciferin 4-monooxygenase (Photinus pyralis) (UniProt P08659); assay: firefly luciferase enzyme inhibitors, primary screen, biochemical, luminescence, purified enzyme, 2006 set (AID 1141); conditions: SteadyGlo luminescence, 30 min, higher = more signal, called active from +8 up or from −8 down;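 also: cell-free assay with purified firefly luciferase at 100 ng per well in PBS; test concentration not given here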
Sequence of Luciferin 4-monooxygenase (Photinus pyralis) (P08659 whole entry, looked up): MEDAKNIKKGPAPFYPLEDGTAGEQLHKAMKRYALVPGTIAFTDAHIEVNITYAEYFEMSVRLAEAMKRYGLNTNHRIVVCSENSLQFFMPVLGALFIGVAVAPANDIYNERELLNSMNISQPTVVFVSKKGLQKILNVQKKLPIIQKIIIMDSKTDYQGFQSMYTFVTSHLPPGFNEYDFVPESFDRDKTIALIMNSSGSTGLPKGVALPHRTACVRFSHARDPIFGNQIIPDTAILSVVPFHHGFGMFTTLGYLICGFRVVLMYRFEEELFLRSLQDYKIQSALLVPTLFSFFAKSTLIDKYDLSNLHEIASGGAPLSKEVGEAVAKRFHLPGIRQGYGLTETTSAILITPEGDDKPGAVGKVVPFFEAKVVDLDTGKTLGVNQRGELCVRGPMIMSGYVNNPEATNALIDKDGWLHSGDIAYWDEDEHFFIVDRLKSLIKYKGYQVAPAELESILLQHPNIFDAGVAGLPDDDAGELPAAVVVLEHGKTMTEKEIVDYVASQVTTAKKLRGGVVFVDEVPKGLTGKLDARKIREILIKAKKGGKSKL

SMILES	composite z-score [1]	composite z-score [2]	composite z-score [3]	composite z-score [4]	composite z-score [5]	composite z-score [6]	z-score [7]	composite z-score (Lefty1)	composite z-score [8]	z-score [9]
COC(=O)C1=CC(c2ccc(CO)cc2)=CC(C2CC2)N(Cc2sc3ccccc3c2Cl)C=C1C(=O)OC (stereo not given)	3.42	1.19	1.46	0.896	0.851	0.3	2.04	0.573	1.49	-1.55 (inactive)
CCC#CCN(Cc1ccccc1Br)[C@H](/C=C/c1ccccc1)[C@@H](O)Cc1ccccc1	0.017	-0.518	-0.0168	-0.58	-0.886	-1.48	-0.565	-0.978	-0.518	-0.686 (inactive)
CC(C)C[C@@H]1NC(=O)[C@H](CC(C)C)NC(=O)[C@@]23C(=O)N[C@@H](Cc4ccccc4)C2[C@H](C)[C@@]2(C)O[C@H]2C3/C=C/CC/C=C/CNC1=O (stereo not given in full)	0.239	0.329	0.427	0.722	0.758	0.319	0.234	1.01	0.265	0.244 (inactive)
CCCC=C(CCC)[C@@H](NC(=O)c1ccc(C(F)(F)F)cc1)c1ccccc1	0.81	0.788	0.0363	0.0538	0.0643	-0.764	-2.54	0.0969	0.352	1.2 (inactive)
C=CC[C@]1(C(N)=O)N=C(c2ccc(OCCCO)cc2)O[C@H]1c1ccccc1CN=[N+]=[N-]	3.2	0.928	0.409	1.01	0.653	-0.373	0.766	-0.484	1.43	-1.47 (inactive)
CCCC=C(CCC)[C@@H](NS(=O)(=O)c1cccc(C(F)(F)F)c1)c1ccc(C(=O)OC)cc1	0.54	0.4	-0.209	0.436	0.572	0.319	0.622	0.0304	0.295	2.82 (inactive)
COC(=O)[C@@]1(Cc2ccccc2CN=[N+]=[N-])N=C(c2ccc(OCCCO)cc2)O[C@H]1c1ccccc1N=[N+]=[N-]	-0.0307	0.339	1.96	0.694	0.832	0.0085	-0.403	0.79	0.727	-10.1 (active)
O=C(NCC(F)(F)F)[C@@H]1c2ccccc2C(=O)N(Cc2ccccc2Cl)[C@H]1c1ccc(CO)cc1	0.752	-0.778	-0.844	-0.81	-0.607	-0.434	0.97	-1.23	-0.742	-0.565 (inactive)
[N-]=[N+]=NCc1ccccc1C[C@@]1(C(=O)O)N=C(c2ccc(OCCCO)cc2)O[C@@H]1c1ccccc1N=[N+]=[N-]	1.36	1.22	0.581	1.02	0.622	-0.316	0.376	0.42	0.415	-8.1 (active)
C=CCC(OC(C)=O)[C@@H]1[C@@H](N(Cc2ccc(-c3ccccc3)cc2)C(=O)c2ccc(C)cc2)c2cc(OCCCO)ccc2N1C(=O)c1ccc(-c2ccccc2)cc1 (stereo not given in full)	-0.958	0.438	0.248	-0.195	0.217	0.0217	2.98	-0.166	0.258	-1.81 (inactive)
Cc1ccc(S(=O)(=O)N[C@H]2COC(=O)CC=C[C@H](C)COC(=O)N[C@@H](C)C(=O)CC=C[C@@H]2C)cc1	-0.45	-0.368	-0.502	-0.446	0.953	1.43	0.204	1.65	-0.557	-0.537 (inactive)
COC(=O)Cn1c(C(=O)N2CCCC2)cc2c1C[C@H]1CN(C(=O)c3ccccc3)[C@@](Cc3ccc(OC)cc3)(C(=O)OC)[C@@H]21	1.9	1.24	1.67	0.972	0.43	-0.612	1.31	-0.544	1.18	1.78 (inactive)
C[C@]1(C(=O)NCCN2CCOCC2)c2ccccc2C(=O)N(Cc2ccccc2)[C@H]1c1ccc(CO)cc1	1.6	-0.385	-0.43	-0.665	0.0342	-0.256	-1.19	-0.718	-0.208	1.47 (inactive)
CN(C)CCCC[C@@H]1NC(=O)[C@@H]2C[C@H](C(=O)O)[C@H](c3ccc(O)cc3)N2C1=O	1.34	0.704	0.324	0.166	1.37	1.35	-0.0467	1.64	0.176	-0.486 (inactive)
O=C/C=C/c1ccccc1Cl	-0.761	-0.836	0.878	0.0503	0.0323	-0.517	0.653	-0.239	0.687	-2.21 (inactive)
O=C1C[C@@](C(=O)NC2CC2)(c2ccc([N+](=O)[O-])cc2)[C@@H](c2ccc(CO)cc2I)N1CC12CC3CC(CC(C3)C1)C2	-0.317	1.18	0.32	0.751	1.07	0.718	-0.558	1.15	0.793	-0.318 (inactive)
C=C[C@H](OC)[C@@H](OC(=O)Nc1ccc(SC)cc1)c1ccc(OC)c(O)c1	-0.548	-0.19	-0.0802	-0.666	-0.466	-0.896	0.52	-0.541	-1.51	-2.18 (inactive)
CN1C(=O)C2C=CC(C(O)C3CC=CCC3)N(Nc3ccccc3)C2C1=O (stereo not given)	0.674	1.14	-0.198	0.678	1.28	0.769	0.883	1.29	1.24	0.864 (inactive)
COc1cc(Cc2cc3c(c(CCc4ccccc4)n2)[Si](C(C)C)(C(C)C)OC3)cc(OC)c1OC	0.151	-0.162	0.0612	-0.386	0.694	0.263	1.51	0.48	-0.14	0.874 (inactive)
COCCOC(=O)N1C(=O)[C@@]2(c3cc(C#CCC(C(=O)OC)C(=O)OC)ccc31)[C@H](c1ccccc1OCCO)N1[C@H](c3ccccc3)[C@H](c3ccccc3)OC(=O)[C@H]1[C@@H]2C(=O)N1CCCCCCC1	1.75	1.18	0.384	0.744	1.51	1.05	-0.729	1.55	0.529	0.406 (inactive)
CC(C)N1CC=CC23O[C@@H]4/C=C\CCCOC(=O)C4[C@H]2C(=O)N(CCCCCO)[C@@H]3C1=O (stereo not given in full)	-2.21	-1.79	-0.925	-3.13	-1.15	-1.03	3.68	-1.52	-1.78	-1.32 (inactive)
C=CC[C@]1(C(=O)O)N=C(c2ccc(OCCCO)cc2)O[C@H]1c1ccccc1	0.254	-0.531	-0.231	0.243	-0.367	-0.503	-0.124	-1.09	1.25	-1.8 (inactive)
CO[C@H]1COC(=O)[C@H](C)NC(=O)CC=C[C@@H](C)[C@H](NS(=O)(=O)c2ccc(C)cc2)COC(=O)[C@@H](OCc2ccccc2)C=C[C@@H]1C	-1.04	-0.515	0.269	-0.394	0.641	0.574	1.87	1.02	-0.609	-0.893 (inactive)
C=C(/C(=C/C[C@@H](OC(=O)c1ccncc1)c1ccc(CO)o1)c1cnc2ccccc2c1)C(C)C	1.73	0.969	0.462	0.954	1.32	1.07	0.313	0.949	1.4	-4.43 (inactive)
